# Measured values taken from the supplement of paper PMC8728848.
# Shown is part of a subset that was picked to be rich in the strongest signals.
# B1: SUN4P (Saccharomyces cerevisiae), P53616 (protein)
# chain: MGSSHHHHHHSSGLVPRGSHNGSIYGDLADFSGPYEKFEDGTIPCGQFPSGQGVIPISWLDEGGWSGVENTDTSTGGSCKEGSYCSYACQPGMSKTQWPSDQPSDGRSIGGLLCKDGYLYRSNTDTDYLCEWGVDAAYVVSELSNDVAICLTDYPGTENMVIPTYVQAGDSLPLTVVDQDTYYTWQGLKTSAQYYVNNAGISVEDACVWGSSSSGVGNWAPLNFGAGSSDGVAYLSLIPNPNNGNALNFNVKIVAADDSSTVNGECIYENGSFSGGSDGCTVSVTAGKAKFVLYN
# Tests used:
# Experiment in all cases: glycan array binding signal (z-score within array); higher = stronger binding
# Details in all cases: glycan notation: IUPAC condensed, linker removed; mutation: R276L
# [1] = target: Fuc(a1-2)Gal(b1-3)[Fuc(a1-4)]GlcNAc(b1-3)[Fuc(a1-3)[Gal(b1-4)]GlcNAc(b1-6)]Gal(b1-4)Glc
# Outline: (§1)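 Glycan array binding is given as a within-array Z-score, which can be read as non-binding when negative. The arrays, 3228 of them, came from the Consortium for Functional Glycomics database and were retained only where the protein sequence was available. Z-scores were averaged across arrays of the same protein sequence at different concentrations or buffers and across linkers.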
# [2] = target: Fuc(a1-2)Gal(b1-3)[Fuc(a1-4)]GlcNAc(b1-3)[Gal(b1-4)GlcNAc(b1-6)]Gal(b1-4)Glc
# Outline: as §1
# [3] = target: Fuc(a1-2)Gal(b1-4)GlcNAc(b1-2)Man(a1-3)[Fuc(a1-2)Gal(b1-4)GlcNAc(b1-2)Man(a1-6)]Man(b1-4)GlcNAc(b1-4)GlcNAc
# Outline: as §1
# [4] = target: Fuc(a1-2)Gal(b1-4)GlcNAc(b1-3)GalNAc
# Outline: as §1
# [5] = target: Fuc(a1-2)Gal(b1-4)GlcNAc(b1-3)[Fuc(a1-2)Gal(b1-4)GlcNAc(b1-6)]GalNAc
# Outline: as §1
# [6] = target: Fuc(a1-2)Gal(b1-4)GlcNAc6S
# Outline: as §1
# [7] = target: Fuc(a1-2)[GalNAc(a1-3)]Gal(b1-3)GalNAc(b1-3)Gal(a1-4)Gal(b1-4)Glc
# Outline: as §1
# [8] = target: Fuc(a1-2)[GalNAc(a1-3)]Gal(b1-3)GlcNAc
# Outline: as §1
# [9] = target: Fuc(a1-2)[GalNAc(b1-3)]Gal
# Outline: as §1
# [10] = target: Gal(a1-3)Gal(b1-3)[Fuc(a1-4)]GlcNAc(b1-2)Man(a1-3)[Gal(a1-3)Gal(b1-3)[Fuc(a1-4)]GlcNAc(b1-2)Man(a1-6)]Man(b1-4)GlcNAc(b1-4)GlcNAc
# Outline: as §1
# Gal(a1-4)GlcNAc = target: Gal(a1-4)GlcNAc
# Outline: as §1
# Gal(b1-2)Gal = target: Gal(b1-2)Gal
# Outline: as §1
# Gal(b1-3)Gal = target: Gal(b1-3)Gal
# Outline: as §1
# Gal(b1-3)GalNAc = target: Gal(b1-3)GalNAc
# Outline: as §1
# Gal(b1-3)GalNAc(b1-3)Gal = target: Gal(b1-3)GalNAc(b1-3)Gal
# Outline: as §1
# [11] = target: Gal(b1-3)GalNAc(b1-4)Gal(b1-4)Glc
# Outline: as §1
# Gal(b1-3)GlcNAc = target: Gal(b1-3)GlcNAc
# Outline: as §1
# [12] = target: Gal(b1-3)GlcNAc(b1-2)Man(a1-3)[Gal(b1-3)GlcNAc(b1-2)Man(a1-6)]Man(b1-4)GlcNAc(b1-4)GlcNAc
# Outline: as §1
# [13] = target: Gal(b1-3)GlcNAc(b1-3)Gal(b1-4)Glc
# Outline: as §1
# [14] = target: Gal(b1-3)GlcNAc(b1-3)Gal(b1-4)GlcNAc(b1-2)[Gal(b1-3)GlcNAc(b1-3)Gal(b1-4)GlcNAc(b1-6)]Man(a1-6)[Gal(b1-3)GlcNAc(b1-3)Gal(b1-4)GlcNAc(b1-2)Man(a1-3)]Man(b1-4)GlcNAc(b1-4)[Fuc(a1-6)]GlcNAc
# Outline: as §1
# [15] = target: Gal(b1-3)[Neu5Ac(a2-6)]GalNAc
# Outline: as §1
# [16] = target: Gal(b1-4)GlcNAc(b1-2)Man(a1-3)Man(b1-4)GlcNAc(b1-4)GlcNAc
# Outline: as §1
# [17] = target: Gal(b1-4)GlcNAc(b1-2)Man(a1-3)[GlcNAc(b1-2)Man(a1-6)]Man(b1-4)GlcNAc(b1-4)GlcNAc
# Outline: as §1
# [18] = target: Gal(b1-4)GlcNAc(b1-2)[Gal(b1-4)GlcNAc(b1-4)]Man(a1-3)[GlcNAc(b1-4)][Gal(b1-4)GlcNAc(b1-2)[Gal(b1-4)GlcNAc(b1-6)]Man(a1-6)]Man(b1-4)GlcNAc(b1-4)GlcNAc
# Outline: as §1
# [19] = target: Gal(b1-4)GlcNAc(b1-3)Gal(b1-4)GlcNAc(b1-2)[Gal(b1-4)GlcNAc(b1-3)Gal(b1-4)GlcNAc(b1-6)]Man(a1-6)[Gal(b1-4)GlcNAc(b1-3)Gal(b1-4)GlcNAc(b1-2)Man(a1-3)]Man(b1-4)GlcNAc(b1-4)GlcNAc
# Outline: as §1
# [20] = target: Gal(b1-4)GlcNAc(b1-3)Gal(b1-4)GlcNAc(b1-3)Gal(b1-4)GlcNAc(b1-2)Man(a1-3)[Gal(b1-4)GlcNAc(b1-3)Gal(b1-4)GlcNAc(b1-3)Gal(b1-4)GlcNAc(b1-2)Man(a1-6)]Man(b1-4)GlcNAc(b1-4)GlcNAc
# Outline: as §1
# [21] = target: Gal(b1-4)GlcNAc(b1-3)Gal(b1-4)GlcNAc(b1-3)Gal(b1-4)GlcNAc(b1-2)[Gal(b1-4)GlcNAc(b1-3)Gal(b1-4)GlcNAc(b1-3)Gal(b1-4)GlcNAc(b1-6)]Man(a1-6)[Gal(b1-4)GlcNAc(b1-3)Gal(b1-4)GlcNAc(b1-3)Gal(b1-4)GlcNAc(b1-2)Man(a1-3)]Man(b1-4)GlcNAc(b1-4)[Fuc(a1-6)]GlcNAc
# Outline: as §1
# [22] = target: Gal(b1-4)GlcNAc(b1-6)GalNAc
# Outline: as §1
# Gal3S6S(b1-4)GlcNAc = target: Gal3S6S(b1-4)GlcNAc
# Outline: as §1
# Gal4S6S(b1-4)GlcNAc = target: Gal4S6S(b1-4)GlcNAc
# Outline: as §1
# GalNAc(b1-4)GlcNAc = target: GalNAc(b1-4)GlcNAc
# Outline: as §1
# Glc(a1-6)Glc(a1-6)Glc = target: Glc(a1-6)Glc(a1-6)Glc
# Outline: as §1
# [23] = target: GlcNAc(a1-4)Gal(b1-3)GlcNAc
# Outline: as §1
# [24] = target: GlcNAc(a1-4)Gal(b1-4)GlcNAc(b1-3)Gal(b1-4)Glc
# Outline: as §1
# [25] = target: GlcNAc(a1-4)Gal(b1-4)GlcNAc(b1-3)Gal(b1-4)GlcNAc
# Outline: as §1
# [26] = target: GlcNAc(b1-3)Gal(b1-4)GlcNAc(b1-3)GalNAc
# Outline: as §1
# [27] = target: Man(a1-3)[Man(a1-6)]Man(b1-4)GlcNAc(b1-4)GlcNAc
# Outline: as §1
# [28] = target: Man(a1-3)[Man(a1-6)]Man(b1-4)GlcNAc(b1-4)[Fuc(a1-6)]GlcNAc
# Outline: as §1
# [29] = target: Neu5Ac(a2-3)Gal(b1-3)GlcNAc
# Outline: as §1
# [30] = target: Neu5Ac(a2-3)Gal(b1-3)[Neu5Ac(a2-6)]GalNAc
# Outline: as §1
# Neu5Ac(a2-3)Gal(b1-4)Glc = target: Neu5Ac(a2-3)Gal(b1-4)Glc
# Outline: as §1
# [31] = target: Neu5Ac(a2-3)Gal6S(b1-4)[Fuc(a1-3)]GlcNAc
# Outline: as §1
# [32] = target: Neu5Ac(a2-3)[GalNAc(b1-4)]Gal(b1-4)Glc
# Outline: as §1
# [33] = target: Neu5Ac(a2-6)Gal(b1-4)GlcNAc(b1-2)Man
# Outline: as §1
# [34] = target: Neu5Ac(a2-6)Gal(b1-4)GlcNAc(b1-2)Man(a1-6)[GlcNAc(b1-2)Man(a1-3)]Man(b1-4)GlcNAc(b1-4)GlcNAc
# Outline: as §1
# [35] = target: Neu5Ac(a2-6)GlcNAc(b1-4)GlcNAc
# Outline: as §1
# [36] = target: Neu5Gc(a2-3)Gal(b1-3)GlcNAc
# Outline: as §1
# [37] = target: Neu5Gc(a2-3)Gal(b1-4)GlcNAc(b1-3)Gal(b1-4)GlcNAc(b1-2)Man(a1-3)[Neu5Gc(a2-3)Gal(b1-4)GlcNAc(b1-3)Gal(b1-4)GlcNAc(b1-2)Man(a1-6)]Man(b1-4)GlcNAc(b1-4)GlcNAc
# Outline: as §1
binder,measurement,setting,value
B1,glycan array binding signal (z-score),[1],-1.15
same,glycan array binding signal (z-score),[2],-0.39
same,glycan array binding signal (z-score),[3],-0.72
same,glycan array binding signal (z-score),[4],-0.667
same,glycan array binding signal (z-score),[5],-0.351
same,glycan array binding signal (z-score),[6],1.81
same,glycan array binding signal (z-score),[7],-0.881
same,glycan array binding signal (z-score),[8],-0.545
same,glycan array binding signal (z-score),[9],1.77
same,glycan array binding signal (z-score),[10],-0.029
same,glycan array binding signal (z-score),Gal(a1-4)GlcNAc,-0.2
same,glycan array binding signal (z-score),Gal(b1-2)Gal,0.046
same,glycan array binding signal (z-score),Gal(b1-3)Gal,1.8
same,glycan array binding signal (z-score),Gal(b1-3)GalNAc,2.6
same,glycan array binding signal (z-score),Gal(b1-3)GalNAc(b1-3)Gal,7.07
same,glycan array binding signal (z-score),[11],11.2
same,glycan array binding signal (z-score),Gal(b1-3)GlcNAc,-0.318
same,glycan array binding signal (z-score),[12],-0.366
same,glycan array binding signal (z-score),[13],-0.852
same,glycan array binding signal (z-score),[14],2.11
same,glycan array binding signal (z-score),[15],2.79
same,glycan array binding signal (z-score),[16],-0.274
same,glycan array binding signal (z-score),[17],-0.054
same,glycan array binding signal (z-score),[18],0.051
same,glycan array binding signal (z-score),[19],-0.671
same,glycan array binding signal (z-score),[20],0.667
same,glycan array binding signal (z-score),[21],2.41
same,glycan array binding signal (z-score),[22],-0.068
same,glycan array binding signal (z-score),Gal3S6S(b1-4)GlcNAc,1.73
same,glycan array binding signal (z-score),Gal4S6S(b1-4)GlcNAc,0.289
same,glycan array binding signal (z-score),GalNAc(b1-4)GlcNAc,-0.514
same,glycan array binding signal (z-score),Glc(a1-6)Glc(a1-6)Glc,-1.11
same,glycan array binding signal (z-score),[23],1.83
same,glycan array binding signal (z-score),[24],-1.22
same,glycan array binding signal (z-score),[25],-0.664
same,glycan array binding signal (z-score),[26],2.14
same,glycan array binding signal (z-score),[27],-0.241
same,glycan array binding signal (z-score),[28],-0.543
same,glycan array binding signal (z-score),[29],0.214
same,glycan array binding signal (z-score),[30],-0.468
same,glycan array binding signal (z-score),Neu5Ac(a2-3)Gal(b1-4)Glc,-1.01
same,glycan array binding signal (z-score),[31],-1.12
same,glycan array binding signal (z-score),[32],1.36
same,glycan array binding signal (z-score),[33],0.374
same,glycan array binding signal (z-score),[34],0.936
same,glycan array binding signal (z-score),[35],2.98
same,glycan array binding signal (z-score),[36],0.424
same,glycan array binding signal (z-score),[37],-0.663
